Key:
Assay in all cases: PBM binding z-score (relative to random genomic background probes); higher = stronger binding; sequences stand for … in GC…GCGATTGACAGCGTAGAATGAAGG
[1] = system: FXR:RXRa (NR concentration 270 nM, RXRa partner concentration 90 nM)
How it was run: (§1)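 Ligand-free nuclear receptor dimers were bound for 1 h to custom Agilent 4×180K protein-binding microarrays. Detection used antibodies against each partner (one per run). Binding z-scores rest on regression-normalized fluorescence, with random background probes as the reference.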

[2] = system: LXRa:RXRa (NR concentration 270 nM, RXRa partner concentration 90 nM)
How it was run: as §1

[3] = system: LXRa homodimer (NR concentration 270 nM)
How it was run: as §1

[4] = system: LXRb:RXRa (NR concentration 270 nM, RXRa partner concentration 90 nM)
How it was run: as §1

[5] = system: LXRb homodimer (NR concentration 270 nM)
How it was run: as §1

[6] = system: PPARa:RXRa (NR concentration 270 nM, RXRa partner concentration 90 nM)
How it was run: as §1

[7] = system: PPARg:RXRa (NR concentration 180 nM, RXRa partner concentration 90 nM)
How it was run: as §1

[8] = system: PPARg:RXRa 270nM:90nM, anti-RXR (NR concentration 270 nM, RXRa partner concentration 90 nM)
How it was run: as §1

[9] = system: PPARg:RXRa 30nM:10nM, anti-RXR (NR concentration 30 nM, RXRa partner concentration 10 nM)
How it was run: as §1

[10] = system: PPARg:RXRa 90nM:30nM, anti-RXR (NR concentration 90 nM, RXRa partner concentration 30 nM)
How it was run: as §1

[11] = system: PPARg:RXRa DBDmut IVT, anti-RXR (DBD mutation: RXRa K156A/R161A, NR concentration 270 nM, RXRa partner concentration 90 nM)
How it was run: as §1

[12] = system: PPARg:RXRa IVT, anti-PPARg (NR concentration 270 nM, RXRa partner concentration 90 nM)
How it was run: as §1

[13] = system: PPARg DBDmut:RXRa IVT, anti-PPARg (DBD mutation: PPARg1 K132A/R137A, NR concentration 270 nM, RXRa partner concentration 90 nM)
How it was run: as §1

[14] = system: PPARg DBDmut IVT, anti-PPARg (DBD mutation: PPARg1 K132A/R137A, NR concentration 270 nM)
How it was run: as §1

[15] = system: PPARg homodimer (NR concentration 180 nM)
How it was run: as §1

[16] = system: PXR:RXRa (NR concentration 270 nM, RXRa partner concentration 90 nM)
How it was run: as §1

[17] = system: PXR homodimer (NR concentration 270 nM)
How it was run: as §1

[18] = system: RARa:RXR (NR concentration 270 nM, RXRa partner concentration 90 nM)
How it was run: as §1

[19] = system: RARa homodimer (NR concentration 270 nM)
How it was run: as §1

[20] = system: RARb:RXRa (NR concentration 270 nM, RXRa partner concentration 90 nM)
How it was run: as §1

Sequence	PBM binding z-score [1]	PBM binding z-score [2]	PBM binding z-score [3]	PBM binding z-score [4]	PBM binding z-score [5]	PBM binding z-score [6]	PBM binding z-score [7]	PBM binding z-score [8]	PBM binding z-score [9]	PBM binding z-score [10]	PBM binding z-score [11]	PBM binding z-score [12]	PBM binding z-score [13]	PBM binding z-score [14]	PBM binding z-score [15]	PBM binding z-score [16]	PBM binding z-score [17]	PBM binding z-score [18]	PBM binding z-score [19]	PBM binding z-score [20]
AGAACGAGGCCAATGAGTTGATAGCACGGGTGGC	-0.177	-0.455	-0.576	-0.817	-0.913	0.0353	0.81	-0.06	-0.388	0.093	1.54	0.862	0.703	0.331	-0.093	0.214	0.741	-0.114	0.0259	0.946
TCCTATAGGTAAAAGGTGAAAGTCGGTGTGGTAA	2.04	1.54	-0.461	1.82	-0.544	4.65	7.68	7.41	7.38	8.23	3.53	3.95	0.0451	0.327	1.1	1.66	0.259	2.87	0.703	1.85
CCTCGTTGGTCAAGGTCACACACGCTATAGGTAC	4.27	4.25	2.8	3.8	1.08	4.07	2.47	3.17	0.974	2.24	1.3	2.58	1.08	-0.102	3.26	4.25	1.82	4.63	2.69	4.18
CCTACTGAGCCAAAGGTCATTGATTCCAATGCTC	5.45	5.55	4.66	5.13	2.18	5.53	8.72	8.74	7.32	9.2	1.79	3.91	0.27	0.224	5.35	5.49	2.67	5.91	2.36	4.57
TCGAGTAGGTTACCAATCGGGCATTCAGCTTTCT	-0.222	0.961	-0.836	-0.125	-1.27	0.717	-0.0284	1.08	1.26	1.27	3.13	2.4	-0.0689	-0.723	-0.473	-0.159	-0.753	-0.172	-0.843	0.778
TTGAGTAGGTTAGGGGCATTCAGAATGGCGTCGA	0.794	0.55	0.331	1.42	1.36	1.84	1.34	2.8	1.58	2.25	3.21	2.8	0.225	0.781	1.61	0.703	1.3	0.894	1.42	1.42
ACTATTAGTTGACTTAGGGGAACCGATACGACGC	0.255	0.123	0.277	0.421	1.27	0.0304	0.951	0.244	0.351	0.326	1.27	0.41	1.51	1.41	0.783	0.271	0.621	0.648	1.36	0.217
TCTTGTAGATCAAGCAGGTTAAGTAAGCCTGAGT	0.318	0.3	-0.426	0.29	-0.426	0.576	-0.618	1.2	2.3	1.78	1.68	0.377	0.298	-0.27	0.192	0.295	0.247	0.198	-0.203	0.138
TAGCCTAGGTGATGCGGGCCAGTATAGTGTCGGC	-0.724	-0.891	-0.841	-1.2	-1.39	-0.486	-0.087	-0.902	-1.01	-0.934	-0.174	0.433	-0.831	-0.995	-1	-0.852	-0.76	-0.959	-0.718	-0.225
CGTCCAGGGTCATAGGAGGTCAGTGAAGACAGAT	7.36	7.25	2.83	6.26	0.185	5.85	5.65	5.78	2.38	4.63	1.75	3.92	0.473	-0.113	4.96	6.84	2.73	6.61	2.39	4.79
CCGAATGGGGCAGAAAGGTTACCATACCATCCGG	0.445	0.679	0.189	0.904	-0.832	2.53	2.67	4.16	2.22	3.95	0.269	1	-1.13	-0.938	0.818	1.11	0.134	1.8	-0.0696	1.89
ATACCAAGGTGATCGTCAGGTCGTTGATACTAAC	1.07	0.928	0.311	0.454	-0.244	0.892	0.38	0.265	0.184	0.227	0.522	1.08	0.616	-0.131	0.369	1.24	0.399	1.23	-0.256	1.12
GCGACTGGCGCATCAGCAGGTTACCATAACTTAA	-0.425	-0.781	-0.313	-0.631	-1.19	-0.493	-0.0523	-0.785	-0.798	-0.75	-0.575	-0.748	-1.28	-1.31	-0.552	-0.518	-0.619	-0.34	-0.992	-1.03
ATCTCTAGGTAAAGTTCTGTGAAAGATCGATAGA	0.326	0.57	0.294	0.0682	0.741	0.12	0.24	0.886	0.571	0.677	2.44	1.61	1.11	1.68	1.26	0.0126	0.619	0.484	0.939	0.419
